The results in this text go back to PubChem BioAssay (EPA / NIEHS).

The term AC50 denotes the concentration giving half of the maximal activity seen.

Calls of active or inactive are those of the source. Rule for the calls: active = hit-call score of the fitted dose curve at least 0.9, where 1 is the maximum; inactive = score below 0.9.

Assay [1] in a line: ATG_GLI_CIS: Attagene CIS-FACTORIAL HepG2 Assay for human Zinc Finger Protein GLI1 (AID 2282945). Particulars: HepG2, Attagene cis-factorial reporter mRNA, GLI element; actives raise or lower the signal. The method in brief:
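Bidirectional curve fits relative to DMSO, using reporter mRNA levels from RT-PCR plus capillary electrophoresis. Cells were HepG2 transiently carrying cis-regulated reporter constructs, harvested 24 h after dosing.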

Assay [2] has as its target Bile acid receptor (Homo sapiens) (UniProt Q96RI1). The experiment in a line: ATG_IR1_CIS: Attagene CIS-FACTORIAL HepG2 Assay for human Nuclear Receptor Subfamily 1 Group H Member 4 (NR1H4), IR1 submotif (AID 2282946). The settings on record: IR1 reporter transcription, actives raise or lower the signal. The method in brief: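 Cells (human HepG2) carry transiently transfected cis-promoter reporter transcription units. Compounds are incubated 24 h, total RNA is reverse-transcribed and amplified, and labelled fragments are resolved by capillary electrophoresis. Curves use DMSO as baseline.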

The nature of assay [3]: ATG_GRE_CIS: Attagene CIS-FACTORIAL HepG2 Assay for human Glucocorticoid Response Elements (GRE) (AID 2282947). Particulars: HepG2 GRE cis-reporter, Attagene multiplex mRNA; actives raise or lower the signal. The method in brief: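 Transient MRTU transfection of human HepG2 liver cells; cis-regulated reporters report endogenous factors. 24 h dosing → RNA isolation → RT-PCR → 6-FAM primer extension → HpaI cut → CE fragment analysis. Bidirectional fit, DMSO negative control.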

A short description of assay [4]: ATG_ISRE_CIS: Attagene CIS-FACTORIAL HepG2 Assay for human Interferon Regulatory Factor 1 (IRF1) binding to an Interferon-Stimulated Response Element (ISRE) (AID 2282948). Particulars: HepG2 ISRE cis-reporter (Attagene), mRNA transcription readout; actives raise or lower the signal. The method in brief: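 Cell-based cis-reporter assay; HepG2; 24 h exposure; reporter mRNA by RT-PCR plus capillary electrophoresis fluorescence; activity in either direction scored relative to DMSO.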

A short description of assay [5]: ATG_M_32_CIS: Attagene CIS-FACTORIAL HepG2 Assay for M32 Transcription Factor (Internal Marker) (AID 2282949).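 Note: background control marker of the multiplexed CIS panel rather than a real target.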 The settings on record: HepG2 Attagene cis-factorial M32 reporter, mRNA; actives raise or lower the signal. The method in brief:
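Fluorescent capillary electrophoresis peaks of HpaI-digested, FAM-labelled RT-PCR reporter products give the signal. Source: transiently transfected human liver HepG2 cells, 24 h after chemical dosing; bidirectional fitting against DMSO.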

Assay [6] in a line: ATG_M_06_CIS: Attagene CIS-FACTORIAL HepG2 Assay for M06 Transcription Factor (Internal Marker) (AID 2282950). The settings on record: HepG2 Attagene CIS-FACTORIAL M06 internal marker reporter; actives raise or lower the signal. The procedure, abridged: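 Fluorescence-labelled RT-PCR products from cis-promoter reporter units, cut with HpaI and resolved by capillary electrophoresis, give the signal. Cells are human HepG2, dosed for 24 h. Serves as background control, fitted relative to DMSO.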

Assay [7] concerns the target Hypoxia-inducible factor 1-alpha (Homo sapiens) (UniProt Q16665). The experiment in a line: ATG_HIF1a_CIS: Attagene CIS-FACTORIAL HepG2 Assay for human Hypoxia Inducible Factor 1 (HIF1A) (AID 2282951). The settings on record: HepG2 Attagene cis-factorial HIF1a reporter transcription; actives raise or lower the signal. The method in brief:
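In this multiplexed cell assay, HepG2 cells bearing transfected cis reporters are dosed for 24 h and reporter mRNA is read by RT-PCR plus capillary electrophoresis; signal increases and decreases are both scored against DMSO.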

For assay [8], the target named is Hepatocyte nuclear factor 6 (Homo sapiens) (UniProt Q9UBC0). Briefly: ATG_HNF6_CIS: Attagene CIS-FACTORIAL HepG2 Assay for human Hepatocyte Nuclear Factor 6 (HNF6) (AID 2282952). The settings on record: HepG2 Attagene cis-factorial HNF6 reporter transcription; actives raise or lower the signal. The method in brief: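 Cells are HepG2 carrying transiently transfected cis-promoter reporter units. Treatment lasts 24 h, after which reporter transcripts are reverse-transcribed, amplified, FAM-labelled and sized by capillary electrophoresis. DMSO serves as baseline.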
Chain of Hepatocyte nuclear factor 6 (Homo sapiens) (Q9UBC0 whole entry, looked up): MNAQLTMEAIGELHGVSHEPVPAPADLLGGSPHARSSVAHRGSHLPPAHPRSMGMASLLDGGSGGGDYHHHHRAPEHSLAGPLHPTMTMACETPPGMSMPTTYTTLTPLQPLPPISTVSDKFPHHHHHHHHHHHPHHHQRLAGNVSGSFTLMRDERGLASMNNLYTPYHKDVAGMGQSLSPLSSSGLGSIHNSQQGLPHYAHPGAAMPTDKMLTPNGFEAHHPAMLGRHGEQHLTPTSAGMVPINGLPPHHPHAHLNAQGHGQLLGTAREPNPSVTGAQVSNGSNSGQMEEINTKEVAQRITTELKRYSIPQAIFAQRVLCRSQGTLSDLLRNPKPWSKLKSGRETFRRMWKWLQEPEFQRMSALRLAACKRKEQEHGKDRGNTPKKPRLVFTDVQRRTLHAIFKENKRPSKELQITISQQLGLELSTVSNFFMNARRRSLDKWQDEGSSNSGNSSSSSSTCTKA

Assay [9] addresses Heat shock factor protein 1 (Homo sapiens) (UniProt Q00613). Briefly: ATG_HSE_CIS: Attagene CIS-FACTORIAL HepG2 Assay for human Heat Shock Transcription Factor 1 (HSE) (AID 2282953). Particulars: HepG2 HSE cis-reporter, Attagene RNA transcription; actives raise or lower the signal. The procedure, abridged:
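After a 24 h incubation with test chemical, transfected HepG2 cells were harvested for RNA; reporter transcripts were measured by RT-PCR and capillary electrophoresis. Values reflect gain or loss of signal relative to DMSO.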

Assay [10] in a line: ATG_MRE_CIS: Attagene CIS-FACTORIAL HepG2 Assay for human Metal Responsive Element (MRE) (AID 2282954). Particulars: HepG2 MRE cis-reporter transcription, Attagene multiplex; actives raise or lower the signal. The procedure, abridged: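 Transient MRTU transfection of HepG2 (FuGene 6); 24 h dosing; total RNA → oligo(dT) RT, PCR, 6-FAM primer extension, HpaI cut, CE. Bidirectional fit vs DMSO.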

The target of assay [11] is Paired box protein Pax-6 (Homo sapiens) (UniProt P26367). Briefly: ATG_Pax6_CIS: Attagene CIS-FACTORIAL HepG2 Assay for human Paired Box 6 (PAX6) (AID 2282956). Particulars: HepG2 CIS-FACTORIAL PAX6 reporter transcription, RNA readout; actives raise or lower the signal. The procedure, abridged:
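Multiplexed cis-reporter HepG2 system; 24 h treatment; reporter mRNA read by RT-PCR/CE fluorescence; bidirectional fit vs DMSO.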

Assay [12] in a line: ATG_PXRE_CIS: Attagene CIS-FACTORIAL HepG2 Assay for human Pregnane X Receptor Element (PXRE) (AID 2282957). The settings on record: HepG2 Attagene CIS-FACTORIAL PXRE reporter, mRNA; actives raise or lower the signal. The method in brief: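 Multiplexed cis-reporter assay in transiently transfected human HepG2 cells; 24 h chemical exposure. Reporter transcripts quantified by RT-PCR with fluorescent labeling and capillary electrophoresis.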

Assay [13] can be described thus: ATG_PPRE_CIS: Attagene CIS-FACTORIAL HepG2 Assay for human Peroxisome Proliferator-activated Response Element (PPRE) (AID 2282958). Particulars: HepG2 PPRE cis-element reporter, Attagene transcription factor profiling; actives raise or lower the signal. The method in brief:
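Multiplexed reporter transcription units under cis-regulatory promoters were transfected into HepG2 cells to capture endogenous factor activity. A 24 h incubation preceded RNA isolation and fluorescent RT-PCR fragment analysis.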

Assay [14] is described as follows: ATG_RORE_CIS: Attagene CIS-FACTORIAL HepG2 Assay for human RAR-related Orphan Receptor Element (RORE) (AID 2282959). Particulars: HepG2 Attagene cis-factorial RORE reporter, mRNA; actives raise or lower the signal. The method in brief:
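Fluorescence intensity of reporter-specific cDNA fragments, separated by capillary electrophoresis, gives the signal. Source: HepG2 liver cells transiently transfected with cis-element reporters and exposed 24 h; DMSO-normalized bidirectional fit.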

The nature of assay [15]: ATG_Sox_CIS: Attagene CIS-FACTORIAL HepG2 Assay for human SRY-box transcription factor (SOX) (AID 2282960). The settings on record: HepG2 Attagene cis-factorial SOX reporter, mRNA; actives raise or lower the signal. The procedure, abridged: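 After 24 h of chemical treatment, transfected HepG2 reporter cells are lysed for total RNA. Transcript levels come from RT-PCR with labelled primer extension and capillary electrophoresis, analysed bidirectionally versus DMSO.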

The target of assay [16] is Transcription factor Sp1 (Homo sapiens) (UniProt P08047). Briefly: ATG_Sp1_CIS: Attagene CIS-FACTORIAL HepG2 Assay for human Specificity Protein 1 (Sp1) (AID 2282961). Particulars: HepG2 Sp1 cis-reporter transcription, actives raise or lower the signal. The procedure, abridged:
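Sp1-driven reporter mRNA, read as capillary electrophoresis fluorescence after RT-PCR, in transiently transfected HepG2 cells dosed for 24 h; signal change in either direction relative to DMSO.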

Assay [17] in a line: ATG_SREBP_CIS: Attagene CIS-FACTORIAL HepG2 Assay for human Sterol Regulatory Element Binding (SREBP) (AID 2282962). Particulars: HepG2 Attagene cis-factorial SREBP reporter, mRNA; actives raise or lower the signal. The procedure, abridged: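 mRNA induction of transfected cis-promoter reporters in HepG2 cells, 24 h post-dose. Detection: RT-PCR with 6-FAM-labelled products, HpaI digest, capillary electrophoresis. DMSO served as negative control and baseline.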

In assay [18] the target is Signal transducer and activator of transcription 3 (Homo sapiens) (UniProt P40763). Briefly: ATG_STAT3_CIS: Attagene CIS-FACTORIAL HepG2 Assay for human Signal Transducer and Activator of Transcription 3 (STAT3) (AID 2282963). The settings on record: HepG2, Attagene cis-factorial STAT3 reporter transcription; actives raise or lower the signal. The method in brief: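 Endogenous STAT3-responsive cis-element activity was read in transiently transfected HepG2 cells after 24 h treatment. Reporter transcripts were quantified via RT-PCR and capillary electrophoresis, with DMSO as negative control and bidirectional curve fitting.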
Chain of Signal transducer and activator of transcription 3 (Homo sapiens) (P40763 whole entry, looked up): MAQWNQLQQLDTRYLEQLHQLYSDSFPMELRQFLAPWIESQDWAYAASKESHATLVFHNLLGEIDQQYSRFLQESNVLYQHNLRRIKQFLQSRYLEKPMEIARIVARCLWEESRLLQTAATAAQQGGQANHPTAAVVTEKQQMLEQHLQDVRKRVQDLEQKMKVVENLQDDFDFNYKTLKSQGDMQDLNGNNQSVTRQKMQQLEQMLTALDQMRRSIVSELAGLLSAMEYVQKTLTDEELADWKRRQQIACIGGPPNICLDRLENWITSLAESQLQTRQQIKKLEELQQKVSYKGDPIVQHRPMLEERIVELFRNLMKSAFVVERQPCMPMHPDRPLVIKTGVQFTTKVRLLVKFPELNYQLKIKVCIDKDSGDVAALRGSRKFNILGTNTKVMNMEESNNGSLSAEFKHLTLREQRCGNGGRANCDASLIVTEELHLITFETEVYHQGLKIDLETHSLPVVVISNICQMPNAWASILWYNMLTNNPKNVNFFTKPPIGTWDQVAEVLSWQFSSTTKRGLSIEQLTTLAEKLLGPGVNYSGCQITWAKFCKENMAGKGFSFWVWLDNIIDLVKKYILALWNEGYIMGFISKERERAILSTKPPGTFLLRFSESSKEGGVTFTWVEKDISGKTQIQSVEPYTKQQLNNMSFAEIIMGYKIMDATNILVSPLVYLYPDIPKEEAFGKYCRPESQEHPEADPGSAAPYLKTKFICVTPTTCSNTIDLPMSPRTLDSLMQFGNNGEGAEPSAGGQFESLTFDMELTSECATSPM

The nature of assay [19]: ATG_TA_CIS: Attagene CIS-FACTORIAL HepG2 Assay for human TA Basal Promoter (AID 2282964). The settings on record: HepG2 Attagene CIS-factorial TA basal promoter reporter; actives raise or lower the signal. The procedure, abridged: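 Multiplexed mRNA reporter assay, HepG2, 24 h. Reporter cDNA amplified, 6-FAM primer-extended, HpaI-cut, CE-sized; DMSO = negative control and baseline.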

Assay [20] can be described thus: ATG_PBREM_CIS: Attagene CIS-FACTORIAL HepG2 Assay for human Phenobarbital-responsive Enhancer Module (PBREM) (AID 2282955). Particulars: HepG2 PBREM cis-reporter, Attagene multiplexed transcription; actives raise or lower the signal. The method in brief:
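After a 24 h incubation with test chemical, transfected HepG2 cells yield total RNA; reporter-specific RT-PCR products are fluorescently labelled, HpaI-digested and resolved by capillary electrophoresis against ROX size standards.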

Chain of Heat shock factor protein 1 (Homo sapiens) (Q00613 whole entry, looked up): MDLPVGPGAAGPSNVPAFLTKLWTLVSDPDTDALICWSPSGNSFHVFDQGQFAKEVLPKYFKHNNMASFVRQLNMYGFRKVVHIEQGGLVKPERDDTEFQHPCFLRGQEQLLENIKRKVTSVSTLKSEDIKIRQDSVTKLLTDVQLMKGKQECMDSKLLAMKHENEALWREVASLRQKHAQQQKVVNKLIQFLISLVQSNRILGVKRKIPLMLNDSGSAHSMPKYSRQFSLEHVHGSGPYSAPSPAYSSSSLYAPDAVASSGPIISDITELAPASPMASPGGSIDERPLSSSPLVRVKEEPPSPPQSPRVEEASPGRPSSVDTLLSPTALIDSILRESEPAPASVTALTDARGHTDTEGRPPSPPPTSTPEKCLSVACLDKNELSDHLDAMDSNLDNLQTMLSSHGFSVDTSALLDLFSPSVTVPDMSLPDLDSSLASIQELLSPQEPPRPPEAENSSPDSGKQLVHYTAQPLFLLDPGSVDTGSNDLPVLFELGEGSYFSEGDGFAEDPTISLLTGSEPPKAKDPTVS
Chain of Transcription factor Sp1 (Homo sapiens) (P08047 whole entry, looked up): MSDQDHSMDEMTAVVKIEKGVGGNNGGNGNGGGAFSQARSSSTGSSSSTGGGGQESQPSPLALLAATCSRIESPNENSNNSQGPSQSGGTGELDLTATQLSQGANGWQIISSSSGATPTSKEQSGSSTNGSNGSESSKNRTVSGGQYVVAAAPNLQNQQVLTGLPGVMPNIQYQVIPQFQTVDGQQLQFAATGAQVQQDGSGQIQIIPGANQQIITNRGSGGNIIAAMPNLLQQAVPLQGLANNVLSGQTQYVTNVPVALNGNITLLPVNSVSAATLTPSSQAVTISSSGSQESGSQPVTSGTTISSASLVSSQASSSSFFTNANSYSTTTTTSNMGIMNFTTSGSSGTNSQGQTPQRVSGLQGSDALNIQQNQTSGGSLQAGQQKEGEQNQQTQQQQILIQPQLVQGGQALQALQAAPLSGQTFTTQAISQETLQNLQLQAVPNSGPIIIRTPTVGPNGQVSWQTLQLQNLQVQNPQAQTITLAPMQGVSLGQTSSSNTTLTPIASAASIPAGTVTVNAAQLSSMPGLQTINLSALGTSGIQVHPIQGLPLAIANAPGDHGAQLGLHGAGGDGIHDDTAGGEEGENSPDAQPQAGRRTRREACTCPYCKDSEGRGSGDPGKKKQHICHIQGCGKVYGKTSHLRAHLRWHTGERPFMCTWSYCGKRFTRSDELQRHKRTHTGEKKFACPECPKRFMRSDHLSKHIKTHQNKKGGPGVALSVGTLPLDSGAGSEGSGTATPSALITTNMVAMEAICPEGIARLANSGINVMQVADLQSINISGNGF
Chain of Bile acid receptor (Homo sapiens) (Q96RI1 whole entry, looked up, the tested form may be a part): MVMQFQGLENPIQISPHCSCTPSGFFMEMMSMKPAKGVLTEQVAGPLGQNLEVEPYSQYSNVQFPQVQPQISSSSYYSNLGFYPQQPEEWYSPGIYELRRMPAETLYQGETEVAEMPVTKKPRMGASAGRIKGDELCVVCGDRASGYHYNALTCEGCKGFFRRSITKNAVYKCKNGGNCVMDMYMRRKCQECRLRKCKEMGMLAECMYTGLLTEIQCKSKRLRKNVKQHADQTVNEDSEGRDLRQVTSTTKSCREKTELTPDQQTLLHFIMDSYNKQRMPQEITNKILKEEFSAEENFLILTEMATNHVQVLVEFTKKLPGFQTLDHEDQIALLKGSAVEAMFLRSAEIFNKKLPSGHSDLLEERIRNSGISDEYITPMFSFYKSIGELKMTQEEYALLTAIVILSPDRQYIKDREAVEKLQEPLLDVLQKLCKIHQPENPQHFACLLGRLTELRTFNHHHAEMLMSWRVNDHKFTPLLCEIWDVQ
Chain of Hypoxia-inducible factor 1-alpha (Homo sapiens) (Q16665 whole entry, looked up): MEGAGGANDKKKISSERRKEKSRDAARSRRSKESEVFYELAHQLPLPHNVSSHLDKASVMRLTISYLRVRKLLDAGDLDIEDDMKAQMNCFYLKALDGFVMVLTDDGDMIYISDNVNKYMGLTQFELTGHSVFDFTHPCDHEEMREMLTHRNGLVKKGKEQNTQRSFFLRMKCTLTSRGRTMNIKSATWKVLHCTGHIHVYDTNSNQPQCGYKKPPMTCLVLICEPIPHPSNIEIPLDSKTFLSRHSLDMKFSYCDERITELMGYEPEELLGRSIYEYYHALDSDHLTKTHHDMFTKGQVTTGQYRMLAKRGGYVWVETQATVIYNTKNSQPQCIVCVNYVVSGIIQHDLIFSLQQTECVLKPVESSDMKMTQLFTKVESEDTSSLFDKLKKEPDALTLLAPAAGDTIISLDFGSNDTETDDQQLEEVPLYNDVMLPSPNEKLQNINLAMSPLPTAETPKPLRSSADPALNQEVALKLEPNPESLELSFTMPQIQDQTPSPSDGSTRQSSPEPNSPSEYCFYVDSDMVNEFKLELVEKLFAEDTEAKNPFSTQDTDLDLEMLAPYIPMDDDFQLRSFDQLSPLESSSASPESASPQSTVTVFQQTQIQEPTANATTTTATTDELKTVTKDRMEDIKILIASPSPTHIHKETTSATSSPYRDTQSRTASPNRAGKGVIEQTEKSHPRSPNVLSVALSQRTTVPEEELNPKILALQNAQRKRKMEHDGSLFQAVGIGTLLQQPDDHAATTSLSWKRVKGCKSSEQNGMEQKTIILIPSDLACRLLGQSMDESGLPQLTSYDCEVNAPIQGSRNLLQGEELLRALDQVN
Chain of Paired box protein Pax-6 (Homo sapiens) (P26367 whole entry, looked up): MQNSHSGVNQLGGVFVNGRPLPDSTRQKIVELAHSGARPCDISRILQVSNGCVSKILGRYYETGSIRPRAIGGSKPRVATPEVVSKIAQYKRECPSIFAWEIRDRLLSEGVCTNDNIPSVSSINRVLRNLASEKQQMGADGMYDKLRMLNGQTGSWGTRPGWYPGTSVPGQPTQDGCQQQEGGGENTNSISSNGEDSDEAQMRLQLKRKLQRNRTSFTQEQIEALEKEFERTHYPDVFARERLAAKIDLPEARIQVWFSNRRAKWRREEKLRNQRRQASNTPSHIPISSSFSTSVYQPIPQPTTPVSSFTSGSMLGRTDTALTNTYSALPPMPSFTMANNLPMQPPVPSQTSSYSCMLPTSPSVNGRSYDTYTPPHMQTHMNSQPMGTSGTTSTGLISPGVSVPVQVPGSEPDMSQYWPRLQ

On to `C=CC(=O)OCC(F)(F)C(F)(F)C(F)(F)C(F)(F)C(F)(F)C(F)(F)C(F)(F)C(F)F`, for which the call in [1], in [2], in [3], in assay [5], in assay [6] and in assay [7] was inactive. In addition, the outcome in assay [8], in assay [11], in [13], in [14], in assay [16] and in [17] was inactive. In addition, the outcome in assay [18] and in assay [19] was inactive. Moreover, the AC50 in [4] was 150 µM (active); in assay [9] it was 218 µM (active); in assay [10] it was 231 µM (active); in assay [12] it was 38.3 µM (active); in assay [15] it was 271 µM (active).
With `O=C(O)C(F)(F)C(F)(F)C(F)(F)C(F)(F)C(F)(F)C(F)(F)C(F)F`, the outcome in [1], in assay [2], in assay [3], in [4], in assay [5] and in assay [6] was inactive. Besides, the call in [7], in assay [8], in assay [9], in assay [10], in assay [11] and in assay [14] was inactive. The compound was classed as inactive in [15], in assay [16], in assay [18] and in [19]. In addition, the AC50 was 27.6 µM (active) in assay [12], 46.1 µM (active) in assay [13] and 63.5 µM (active) in assay [17].
Consider `NC(=O)C(F)(F)C(F)(F)C(F)(F)C(F)(F)C(N)=O`, for which the call in assay [1], in assay [2], in [3], in assay [4], in [5] and in [6] was inactive. Moreover, the outcome in [7], in assay [8], in assay [9], in assay [10], in [20] and in assay [12] was inactive. The outcome in [13], in [14], in assay [15], in [16], in assay [17] and in assay [18] was inactive. In assay [19], the result was inactive.
